Reference: PubChem BioAssay AID588342 (National Center for Advancing Translational Sciences (NCATS), 2011)
Out of some 360,000 compounds screened, about 25,000 (6.9%) were called active. Where a call stands in place of a potency, no number is given. About 9% were inconclusive and are not listed. The call rests on the fitted dose curve; in most records, active means well fitted inhibition curve with a large enough effect; inconclusive means small, poorly fitted or top-dose-only effect; inactive means flat fitted curve, though single readings scatter. This excerpt belongs to a sample that is enriched for actives.

Each molecule was assayed against Luciferin 4-monooxygenase (Photinus pyralis) (UniProt P08659) (assay: qHTS profiling assay for firefly luciferase inhibitor/activator using purifed enzyme and Km concentrations of substrates (counterscreen for miR-21 project)). Conditions: purified FLuc, luminescence inhibition; series mostly up to 57.5 µM.
Luciferin 4-monooxygenase (Photinus pyralis), sequence (P08659 whole entry, looked up): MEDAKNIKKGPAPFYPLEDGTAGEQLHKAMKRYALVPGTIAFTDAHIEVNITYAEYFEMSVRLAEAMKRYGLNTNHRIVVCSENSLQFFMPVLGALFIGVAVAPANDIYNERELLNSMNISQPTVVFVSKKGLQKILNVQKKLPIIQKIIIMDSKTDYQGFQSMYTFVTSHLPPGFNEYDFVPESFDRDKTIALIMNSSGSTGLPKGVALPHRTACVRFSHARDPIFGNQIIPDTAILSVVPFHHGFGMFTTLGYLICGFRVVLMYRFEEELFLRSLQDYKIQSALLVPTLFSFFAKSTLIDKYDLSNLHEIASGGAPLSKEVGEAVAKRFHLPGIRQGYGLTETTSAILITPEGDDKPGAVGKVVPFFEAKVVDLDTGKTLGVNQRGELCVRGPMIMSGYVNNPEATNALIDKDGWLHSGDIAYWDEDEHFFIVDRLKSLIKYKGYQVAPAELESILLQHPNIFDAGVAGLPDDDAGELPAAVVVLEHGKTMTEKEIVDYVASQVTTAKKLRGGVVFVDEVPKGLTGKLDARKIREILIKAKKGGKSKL
How it was run: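 Biochemical qHTS of compounds, final roughly 60 µM downward over six points, against 10 nM purified firefly luciferase using Km concentrations of substrates (10 uM D-luciferin, 10 uM ATP) in Tris acetate pH 7.5 buffer; luminescence output.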
Further: nearly all actives have a fitted effect of over 55% in size.
Potency means the concentration at half of the fitted maximal effect.

SMILES | Potency
O=C(c1cccs1)N1CCN(C(=O)N2CCOCC2)CC1 | inactive
CCCCc1ccc(NC(=S)N2CCCC(CO)C2)cc1 (configuration not stated) | 2.69 µM (active)
COc1cc(-c2noc(C3CCCN(S(=O)(=O)c4cccc(Cl)c4)C3)n2)cc(OC)c1OC (configuration not stated) | inactive
COc1ccccc1-c1nnc(NC(=O)c2cccc(N3C(=O)CCC3=O)c2)o1 | 19 µM (active)
COc1ccc(CCNC(=O)c2ccc(CSCc3ccc(C)cc3)o2)cc1OC | inactive
Fc1ccc(-c2csc(-c3ccc(C4SCCS4)cc3)n2)cc1F | 10.7 µM (active)
Cc1ccccc1C(=O)Nc1ccccc1NC(=O)c1ccccc1C | inactive
Cc1ccc2cccc(NC(=O)C(C)Oc3ccc(C)c(C)c3)c2n1 (configuration not stated) | inactive
Cc1nc(-c2ccc(Cl)cc2)sc1C1(C)CC(c2ccccc2F)=NO1 (configuration not stated) | 19 µM (active)
CCOc1ccc(NC(=O)NNC(=O)c2ccc(Cl)cc2Cl)cc1 | inactive
CCCCNC(=O)c1ccc2c(c1)NC(=O)C(C(C)C)N2 (configuration not stated) | inactive
CC(C)[C@H](NC(=O)N1CCn2c1nc1ccccc12)C(=O)NCCc1ccccc1 | inactive
COc1cc(C(C)=O)ccc1OC(C)C(=O)Nc1ccc(S(=O)(=O)N2CCCC2)cc1 (configuration not stated) | inactive
CCCOC(=O)c1ccc(N2C(=O)c3ccccc3C2=O)cc1 | inactive
COC(=O)C1(C)NC(c2ccc(C)cc2)C2C(=O)N(c3ccc(F)cc3)C(=O)C21 (configuration not stated) | inactive
CC(=O)c1ccc(NC(=O)Cn2c(=O)oc3ccccc32)cc1 | inactive
C=CCNC(=O)c1csc(-c2ccccc2)n1 | inactive
COc1cccc(-c2cc(C(=O)N3CCN(c4ccccc4OC)CC3)no2)c1 | inactive
O=C(Nc1nnc(CCc2ccccc2)s1)C1CCCO1 (configuration not stated) | inactive
CCCCNC(=O)C1CCC(CNS(=O)(=O)c2ccc(NC(C)=O)cc2)CC1 (configuration not stated) | inactive
COc1ccccc1CN1CCC(CNC(=O)c2cnn(-c3ccccc3Cl)c2C2CCN(C(=O)OC(C)(C)C)CC2)CC1 | inactive
O=C1/C(=C\Nc2ccccc2)CCN1c1ncccn1 | 23.9 µM (active)
CCn1cc2nc(SCc3cccc(F)c3)n(CCc3ccccc3)c(=O)c2n1 | inactive
CC(C)c1ccc(C2C(C(=O)c3ccco3)=C(O)C(=O)N2CC2CCCO2)cc1 (configuration not stated) | inactive
O=C(COC(=O)c1ccccc1C(=O)c1ccccc1)c1ccco1 | inactive
NS(=O)(=O)c1ccc2nc(NC(=O)CS(=O)(=O)c3ccc(F)cc3)sc2c1 | inactive

SMILES | Potency
CCOC(=O)c1ccc(NC2Nc3cc(C)nn3S2)cc1 (configuration not stated) | inactive
COc1ccc(NC(=O)c2ccco2)cc1NC(=O)COc1ccc(C)c(C)c1 | inactive
COc1cc(/C=C(\C#N)c2nc3c(s2)CC(C)CC3)ccc1O (configuration not stated) | 0.675 µM (active)
CNC(=O)c1sc(NCc2ccccc2OC)nc1C | inactive
Cn1c(=O)c(C(=O)O)nn(-c2ccccc2)c1=O | inactive
CCC(C)C(N=C1NS(=O)(=O)c2ccccc21)C(=O)N1CCC(C)CC1 (configuration not stated) | inactive
Cn1c(=O)c2c(-c3ccccc3Br)n(Cc3ccccc3)cc2n(C)c1=O | inactive
CCN1CCN(CCCNC(=O)c2cnn(-c3ccc(C)cc3C)c2C2CCN(C(=O)OC(C)(C)C)CC2)CC1 | inactive
COc1cccc(-c2nc3cc(C)ccc3o2)c1 | 0.757 µM (active)
CC[C@H](C)C(=O)N[C@H]1CCCN1C(=O)/C=C/c1ccccc1 | inactive
CSCCC(NC(=O)COc1ccccc1)C(=O)N(C)CC(=O)Nc1ccc(C)cc1 (configuration not stated) | inactive
Cc1csc2nc(COc3ccc(NC(=O)COc4ccccc4)cc3)cc(=O)n12 | inactive
O=C(NCc1ccc(F)cc1)c1ccc2nc(N3CCCCC3)sc2c1 | inactive
O=C(NCCNc1ccc([N+](=O)[O-])cc1Cl)c1ccccc1F | inactive
CN1C(=O)c2ccc(NC(=O)C3CCCCC3)cc2C1=O | inactive
CCCCn1c(=O)c2oc3ccccc3c2n(CC(=O)Nc2ccccc2OC)c1=O | inactive
Cc1c(C(=O)NCCCc2ccccc2)cccc1[N+](=O)[O-] | inactive
O=C(N/N=C/c1ccc2c(c1)OCO2)C(=O)N1CCCC1 | 15.1 µM (active)
S=C(NCCc1ccccc1)N1CCCCC1 | 16.9 µM (active)
COc1ccc(-n2c(=O)c3sc4ccccc4c3n(CC(=O)Nc3cccc(C)c3)c2=O)cc1 | inactive
CC1CCN(C(=S)c2cccc(O)c2)CC1 | inactive
CCN1CCN(c2nc(Nc3cccc(F)c3)nc(N)c2[N+](=O)[O-])CC1 | inactive
COc1ccc(Cl)cc1NC(=O)CSc1nc(=O)[nH]c2c1CCCC2 | inactive
Cc1ccc(-c2nc3ccccc3[nH]2)cc1N | 2.39 µM (active)
COc1ccc(-c2nn(-c3ccccc3)cc2/C=C\C(=O)N2CCOCC2)cc1[N+](=O)[O-] | inactive
O=C(c1cc(-c2ccc(O)cc2)on1)N1CCCc2ccccc21 | 16.9 µM (active)

SMILES | Potency
c1ccc(-c2ccc(OCCN3CCOCC3)cc2)cc1 | 16.9 µM (active)
CCc1nnc(NC(=O)Cc2cccs2)s1 | inactive
COc1ccc(Nc2nc(=O)[nH]nc2C)cc1 | inactive
O=C(/C=C/c1ccc(F)cc1)NCCNC(=O)/C=C/c1ccc(F)cc1 | inactive
O=C(Nc1cccc(NC(=O)c2ccco2)c1)c1cnccn1 | inactive
CC(C)C(=O)NCc1cc(-c2ccc(Cl)cc2)no1 | inactive
COc1ccc(OC)c(NC(=O)CN2CCCN(Cc3cc(C)ccc3C)S2(=O)=O)c1 | inactive
COc1ccccc1C(=O)NNC(=O)CCN1C(=O)/C(=C\c2ccccc2)SC1=S | inactive
COc1ccc(CNC(=O)CC2Oc3ccc(C)cc3NC2=O)cc1 (configuration not stated) | inactive
COc1ccc(NC(=O)c2ccco2)cc1NC(=O)c1ccc(C#N)cc1F | inactive
COc1cc(OC)cc(C(=O)NNC(=O)CCOc2ccccc2OC)c1 | inactive
Nc1ccc(C(=O)N2CCN(S(=O)(=O)c3ccc(Cl)cc3)CC2)cc1[N+](=O)[O-] | inactive
COc1ccc(CCNC(=O)c2nn(C)c3c2CSc2ccccc2-3)cc1OC | inactive
O=C(Nc1ccccc1)c1ccc(NC(=O)c2cccs2)cc1 | inactive
CCCc1cc(C(=O)N2CCCC(CO)(CCCc3ccccc3)C2)n(C)n1 (configuration not stated) | inactive
Cc1ccccc1Nc1nn2c(=O)c3ccc(C(=O)NCCc4ccc(Cl)cc4)cc3nc2s1 | inactive
O=C(NCCc1ccc(Cl)cc1)c1ccc2c(c1)N(Cc1ccc(F)cc1)C(=O)CS2 | inactive
O=C(CC(=O)N/N=C\c1ccc(F)cc1)NCCc1ccccc1 | inactive
Cc1cc(C(=O)OCC(=O)N2c3ccccc3NC(=O)C2(C)C)c(C)n1-c1ccccc1 | inactive
O=C(Nc1ccc(F)cc1)c1cc2c(s1)CCCC2 | 1.9 µM (active)
O=S(=O)(NCc1ccc(Cl)cc1Cl)c1cccs1 | inactive
Cc1ccc(CNC(=O)CSc2nnc3c(n2)[nH]c2ccc(F)cc23)cc1 | inactive
CCOC(=O)c1cc2c(=O)n3ccccc3nc2n(CCCOC)c1=NC(=O)C(C)(C)Oc1ccc(Cl)cc1 | inactive
CN(C)c1ccc(C=C2C(=O)OC3(CCCC3)OC2=O)cc1 | 23.9 µM (active)
Cc1cc(Br)ccc1NC(=O)Cn1cnc2sc(C)c(S(=O)(=O)N3CCN(C)CC3)c2c1=O | inactive
Cc1ccc(SCC(=O)Nc2ccc3c(c2)OCCO3)cc1 | 6.75 µM (active)

SMILES | Potency
O=S(=O)(NCc1ccco1)c1cnc(Cl)c(Cl)c1 | inactive
NC(=O)c1cc2ccccc2o/c1=N/NC(=O)c1cccc(F)c1 | inactive
Cc1cccc(NC(=O)/C(=C\c2ccco2)NC(=O)c2ccccc2)c1 | inactive
CCOc1cccc2sc(N3CCN(C(=O)C4CC4)CC3)nc12 | inactive
CCOc1cc(/C=C/C(=O)OCC(=O)NCCN2C(=O)CSC2=O)ccc1OCC(C)C | inactive
O=C(CCN1C(=O)c2ccncc2C1=O)Nc1ccc2c(c1)OCCO2 | inactive
CC(C)CNC(=S)NC(=O)c1ccc(Cl)cc1 | 12 µM (active)
CCc1ccc(C2C(C(=O)Nc3ccccc3)=C(C)Nc3c(C(=O)Nc4ccc(C)cc4)cnn32)cc1 (configuration not stated) | inactive
COc1ccc2cc(C(=O)C3CCCN(C(=O)c4sc(C)nc4C)C3)ccc2c1 (configuration not stated) | inactive
COc1ccccc1-c1nnc(SCC(=O)N2CC(C)CC(C)C2)o1 (configuration not stated) | inactive
CCOC(=O)c1cc(C(C)C)sc1NC(=O)COC(=O)c1nccnc1N | inactive
COc1cc2ccccc2cc1C(=O)N1CCOCC1 | inactive
Cc1ccc(NC(=O)C(=O)NCC(c2cccnc2)N2CCOCC2)cc1 (configuration not stated) | inactive
COc1cc([N+](=O)[O-])ccc1NC(=O)COC(=O)CCOc1ccc(C)cc1 | inactive
CCO[C@H]1OC(C(=O)Nc2ccccc2)=C[C@@H](C2CC2)[C@@H]1CCCO | inactive
Cc1cc(=O)n2[nH]c(-c3cccc(Cl)c3)cc2n1 | 15.1 µM (active)
COc1ccc(-c2nn(CC(=O)NC3CCCC3)c3c2cnc2ccc(F)cc23)cc1 | inactive
COc1cccc(-c2nnc(NC(=O)c3ccc(S(=O)(=O)N(CC(C)C)CC(C)C)cc3)o2)c1 | inactive
c1ccc(-c2cn3c(n2)CCc2ccc4cccnc4c2-3)cc1 | 10.7 µM (active)
Cc1ccc(CNC(=O)c2cccc3c2C(=O)c2ccc(N4CCC(C)CC4)cc2S3(=O)=O)cc1 | inactive
O=C(Nc1ccccc1)Nc1nnc(COc2ccccc2F)s1 | inactive
COc1ccc(NC(=O)c2ccc(C#CC(C)(C)O)cc2)cc1 | inactive
Cc1cnc(NC(=O)CSc2nnc(-c3ccccc3)n2Cc2ccccc2)s1 | inactive
CC(=O)NC12CC3CC(C1)CC(C(=O)N1CCN(S(=O)(=O)c4cccs4)CC1)(C3)C2 | inactive
